Sampled rows, rich in hits. Any-hit rate of the full collection: about 7%.
D3 ag – agonists of human D3 dopamine receptor; max activation, %; 410,000 tested, 0.58% active; AID 652048; D3R DiscoveRx beta-arrestin cells, luminescence, 90 min; in the data active = max activation above about 30%; also: 0% is about no effect
Target sequence (P35462 whole entry, looked up): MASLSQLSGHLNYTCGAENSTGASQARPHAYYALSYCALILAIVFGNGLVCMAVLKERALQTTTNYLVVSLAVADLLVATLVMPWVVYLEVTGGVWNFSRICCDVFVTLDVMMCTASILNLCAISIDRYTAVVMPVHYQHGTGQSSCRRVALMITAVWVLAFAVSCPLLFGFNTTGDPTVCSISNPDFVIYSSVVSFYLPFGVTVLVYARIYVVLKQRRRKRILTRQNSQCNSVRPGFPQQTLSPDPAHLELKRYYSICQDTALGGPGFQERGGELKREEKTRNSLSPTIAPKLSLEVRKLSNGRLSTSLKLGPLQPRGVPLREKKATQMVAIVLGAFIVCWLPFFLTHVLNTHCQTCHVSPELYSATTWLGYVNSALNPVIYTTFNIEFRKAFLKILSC
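Cells at 1500/well, incubated overnight, then treated with pinned compounds (dopamine as control) for 90 min at 37 degrees C. DiscoveRx reagent added for 30 - 60 minutes at room temperature; luminescence read.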
IL1B secr inh – blocks inflammasome-driven IL-1 beta release; THP-1 LPS/ATP IL-1B secretion, AlphaLISA, 16 h; active compounds read low; activity change, % at 57.5 µM; 360,000 tested, 4.7% active; AID 743279; in the data active = activity change below about -50%; inconclusive = mostly about -30% to -49%; also: % is scaled to controls: 0 for no effect and ±100 for the full control effect
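THP-1 cells pretreated 1 hr with compounds (up to 57.5 uM final), then stimulated with LPS (250 ng/mL final) plus ATP (1.25 mM final); secreted IL-1B measured by AlphaLISA after 16 hr, decreased signal indicating inhibition.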
a7 integrin act – activates integrin-mediated alleviation for muscular dystrophy; alpha7betagal myoblasts, beta-gal FDG fluorescence, 48 h; Potency, µM (doses to about 38.3 µM), without a hit: at the top dose activation, most hits filed as activators; 350,000 tested, 0.064% active; AID 624291;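 also: potency is read from the fitted curve at half-maximal effect; 100% = response of the positive control SU9516; nearly all actives have a fitted effect of over 60% in size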
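Alpha7betagal+/- myoblasts (passage 13) were plated 16-24 hr, then exposed to compounds (1:260 dilution of DMSO stock) for 48 hours at 37C. After MPER lysis, β-galactosidase reporter activity was read as FDG fluorescence (ex 480/em 540) after 30 minutes.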
D3 antag – blocks the human D3 dopamine receptor. P35462. D3R cells, DiscoveRx beta-arrestin luminescence, antagonist mode; active compounds read low. max response, negative = inhibition, %. 360,000 tested, 2.5% active. AID 652054; in the data active = max response below about -50%; inconclusive = no clear call, values can overlap the other calls; also: % is scaled to controls: 0 for no effect and ±100 for the full control effect
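Cells plated overnight at 1500 cells/well, then exposed to library compounds with dopamine controls for 90 minutes at 37 degrees C. DiscoveRx reagent added for 30–60 minutes at room temperature; luminescence read, quantitative HTS format.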
ATXN2 expr inh – reduces ATXN2 reporter expression in HEK-293 cells. Potency, µM (highest dose often 57 µM), for inactives: top-dose activity change, negative = inhibition, hits mostly inhibitors. HEK-293 ATXN2-luciferase reporter, luminescence, 24 h. 360,000 tested, 0.72% active; also: potency is read from the fitted curve at half-maximal effect; % is scaled to controls: 0 for no effect and ±100 for the full control effect; nearly all actives have a fitted effect of over 55% in size
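qHTS (up to 57 uM final) was run with 24 h compound exposure of reporter cells at 37 °C. Each well was multiplexed: SteadyGlo luminescence measured ATXN2-luciferase expression after a fluorogenic Gly-Phe-AFC viability readout (25 uM final).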
ATXN viability – cell viability loss in ATXN counter-screen; S2 cells (HEK-293 line with an ATXN2-luciferase reporter) viability, CellTiter-Fluor protease fluorescence, 24 h; Potency, µM (titrated, usually from 56.7 µM), usual class: cytotoxic; 400,000 tested, 0.49% active; AID 651635; also: potency is read from the fitted curve at half-maximal effect; nearly all actives have a fitted effect of over 40% in size
Numbers without * were called inactive; i = inactive; u = inconclusive; x = not tested or not shown; [ ] = another dose, or the depositor's remark. Unless noted, calls follow the shape of the dose curve; as a rule, active = well fitted curve in the direction sought with a large enough effect; inconclusive = small, poorly fitted or top-dose-only effect, or another doubt; inactive = no such curve, though single readings can be large; an effect the other way counts as inactive or inconclusive.

SMILES	D3 ag	IL1B secr inh	a7 integrin act	D3 antag	ATXN2 expr inh	ATXN viability
COc1ccccc1N1CCN(C/C(C)=C/c2ccccc2)CC1	-71	-2	-5%	-89*	-7%	i
COc1ccccc1OCCN(C#N)c1nc(N(C)C)nc(N(C)C)n1	5	-77*	19%	-9	-5%[11.3 µM]	i
O=C(CSc1nc2ccccc2nc1Cc1ccc(Cl)cc1)N1CCN(c2ccccc2F)CC1	37*	x	x	x	x	x
COc1cc(-c2noc(C)c2C(=O)NCCc2cccs2)cc(OC)c1OC	15	10	-10%	4	-3%	i
CC(=O)c1ccc2cccc3c2c1N=CN3C	1	-59*	-2%	-24	-13%	i
O=C(Nc1ccc([N+](=O)[O-])cn1)C1CC1	5	-4	10%	16	-16%	i
CCc1cccc2c1NC(=O)C2=O	-18	28	-9%	-13	-12%	i
Cc1cc(/C=C(/C#N)c2nc3ccccc3[nH]2)c(C)n1-c1cc(C(=O)O)cc(C(=O)O)c1	2	18	32%	-25	-4%	i
COc1ccccc1NC(=S)NC(=O)CCc1ccccc1	2	11	-3%	-14	-18%	x
CC1=C(C(=O)Nc2ccccc2)C2(CCCCC2)C(C#N)=C(S)N1	-4	8	23%	-11	5%	i
C(=N\Nc1nc(N2CCCCC2)nc(N2CCCCC2)n1)/c1c[nH]c2ccccc12	-1	-60*	-47%	33	x	u
CCOc1ccc2nc(NC(=O)C3CCCN(S(=O)(=O)c4cccc5nonc45)C3)sc2c1 (stereo not drawn)	4	-11	-36%	-4	-6%	i
Cc1cccc(NC2=C(NC(=O)c3ccccc3)C(=O)c3ccccc3C2=O)c1	-14	-74*	-35%	u	u	u
CC(C)[C@H](NC(=O)c1ccc(C(C)(C)C)cc1)C(=O)N1CCN(Cc2ccc3c(c2)OCO3)CC1	9	-72*	-43%	-4	u	i
O=C(Nc1nc2c(s1)CCCC2)c1cc(-c2ccccc2)nc2ccccc12	-8	-7	-6%	-81*	-7%	u
CCc1ccccc1NS(=O)(=O)c1ccc2c(c1)OCC(C(=O)N1CCCC1)O2 (stereo not drawn)	4	x	x	x	-3%	i
COc1ccc(-n2ncc(C(C)NS(=O)(=O)c3cc(F)ccc3C)c2C)cc1 (stereo not drawn)	-12	-5	4%	-58*	-3%	i
Cc1ccc([N+](=O)[O-])cc1N=C1C(=O)Nc2ccccc21	-2	-89*	-42%	15	-26%	i
Cc1ccc(NC(=O)c2cc(S(=O)(=O)NCCC3=CCCCC3)ccc2F)cc1	-5	-65*	-48%	12	-14%	u
COCCN=C1NN=C(c2ccc(NC(C)=O)cc2)CS1	4	54	9%	-5	-17%	i
O=C(NCc1ccc2c(c1)OCO2)C1CCC(CNc2c(N3CCCC3)c(=O)c2=O)CC1 (stereo not drawn)	-1	20	15%	49	4%	i
Cc1ccc(C(=O)c2ccccc2C(=O)OCC(=O)NCCc2ccc(Cl)cc2Cl)cc1	4	-17	-5%	1	-12%	i
CC#CC#Cc1cccc(=O)o1	-1	-75*	-4%	5	x	u
Cc1cc(C)cc(NC(=O)C(Nc2ccccc2)c2ccccc2)c1 (stereo not drawn)	4	-1	4%	23	10%	i
Cc1ccc(C)c2sc(N3CCN(C(=O)c4ccc([N+](=O)[O-])o4)CC3)nc12	2	-103*	-34%	u	-35%	i
SMILES	D3 ag	IL1B secr inh	a7 integrin act	D3 antag	ATXN2 expr inh	ATXN viability
CC(C)(C)OC(=O)NCc1ccc(CNC(=O)c2[nH]cnc2C(=O)NCC(=O)OCc2ccccc2)cc1	43*	-1	0%	127	u	u
COc1cc2c(cc1OC)CN(Cc1ccc(C)cc1)CC2	-10	-12	9%	-80*	-16%	i
O=C(NCCN1CCC(n2c(=O)[nH]c3ccccc32)CC1)c1ccc(F)c(C(F)(F)F)c1	-14	u	x	-84*	u	u
C=CCn1c(SCC(=O)NC(=O)c2cccn2C)nc2ccccc2c1=O	0	47	0%	14	-3%	i
COc1cc(OC)c(C2=NOC(C(=O)N3CCCc4ccccc43)C2)cc1Cl (stereo not drawn)	32*	-25	-3%	5	-17%	i
CCN1CCN(c2sc(S(=O)(=O)CC)nc2S(=O)(=O)c2ccc(C)cc2)CC1	-8	-28	-26%	-80*	x	i
CCOC(=O)c1c(CN2CCN(c3ccccc3)CC2)oc2cc(Br)c(O)cc12	0	13	25%	-13	x	u
Cc1c(NC(=O)c2ccc([N+](=O)[O-])o2)cccc1-c1nc2ncccc2o1	6	-103*	-66%	5	u	u
CN1CCN(CC(=O)Nc2nc(-c3ccccc3)cs2)CC1	6	16	4%	19	18%	u
COc1ccc(S(=O)(=O)N(C)C[C@H]2Oc3c(NC(=O)Cc4ccccc4)cccc3C(=O)N([C@H](C)CO)C[C@@H]2C)cc1	-8	17	-3%	-15	u	u
O=C(NC12CC3CC(CC(C3)C1)C2)c1cccc(OC(F)F)c1	10	u	4%	2	33%	i
COc1ccc(CNC(=O)c2cc3cc4ccc(C)cc4nc3o2)cc1	6	x	x	x	3%	i
O=C(O)[C@@H]1Cc2c([nH]c3ccccc23)C2CCC(=O)N21 (stereo partly drawn)	-6	28	-33%	-2	14%	i
COc1cccc(CNC(=O)c2sc3nc[nH]c(=O)c3c2C)c1	-9	x	x	x	x	x
COC(=O)C1=C(C)N(Cc2ccccc2)C(=NCC2CC2)N[C@H]1c1ccccc1	-16	-14	-41%	-27	-25%	u
COc1ccc2[nH]c(=O)c(CN(Cc3ccccc3OC)Cc3nnnn3CC3CCCO3)cc2c1 (stereo not drawn)	15	u	-18%	6	-4%	i
C[C@H](CO)N1C[C@H](C)[C@@H](CN(C)Cc2ccc(-c3ccccc3)cc2)Oc2ncc(C#C[C@@H](C)O)cc2C1=O	-6	-21	2%	7	-36%	u
Cn1c(CN2CCCCC2)nc2cc(NC(=O)c3ccccc3)ccc21	12	0	-9%	14	11%	i

Screens as filed in PubChem.
